Consider 50 compounds from PubChem BioAssay AID1851 (National Center for Advancing Translational Sciences (NCATS), 2009).

In all, about 16,000 compounds went through this assay and about 5,100 (32%) were called active. About 25% were inconclusive and are not listed. The list shows a part of the results. Values without a mark were called inactive. The call rests on the fitted dose curve; in most records, active means well fitted curve in the direction sought with a large enough effect; inconclusive means small, poorly fitted or top-dose-only effect, or effect the other way; inactive means no such curve, though single readings can be large or run the other way.
On the % scale 0 is the no-effect control and ±100 the full control effect.

The target of this assay is Cytochrome P450 3A4 (Homo sapiens) (UniProt P08684). As to the kind of experiment: Cytochrome panel assay with activity outcomes. Conditions: recombinant CYP, pro-luciferin dealkylation, luminescence, p450-cyp3a4; series mostly up to 57.1 µM. As for the experimental part: The P450 gene superfamily is involved in the metabolism and clearance of xenobiotics. This assay used various human CYP P450 isozymes to measure the dealkylation of various pro-luciferin substrates to luciferin. The luciferin is then measured by luminescence after the addition of a luciferase detection reagent. Pro-luciferin substrate concentration in the assay was equal to its KM for its CYP P450 isozyme. Inhibitors and some substrates limit the production of luciferin, and decrease measured luminescence.
Sequence of Cytochrome P450 3A4 (Homo sapiens) (P08684 whole entry, looked up): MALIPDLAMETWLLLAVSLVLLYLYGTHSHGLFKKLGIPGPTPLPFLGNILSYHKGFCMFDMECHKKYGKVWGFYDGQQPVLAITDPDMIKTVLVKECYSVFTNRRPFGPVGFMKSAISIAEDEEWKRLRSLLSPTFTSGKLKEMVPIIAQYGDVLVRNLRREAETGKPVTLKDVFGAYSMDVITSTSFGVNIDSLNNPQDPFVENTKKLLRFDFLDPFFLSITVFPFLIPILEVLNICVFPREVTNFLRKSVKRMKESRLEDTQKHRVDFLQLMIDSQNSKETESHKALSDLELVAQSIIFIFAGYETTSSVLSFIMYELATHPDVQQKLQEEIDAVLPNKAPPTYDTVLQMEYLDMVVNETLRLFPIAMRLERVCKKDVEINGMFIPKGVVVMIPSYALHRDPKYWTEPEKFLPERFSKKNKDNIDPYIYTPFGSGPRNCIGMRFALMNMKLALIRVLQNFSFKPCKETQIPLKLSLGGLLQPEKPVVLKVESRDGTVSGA
NCGC Assay Protocol Summary:
1, Reagent, 2 uL, Isozyme and Pro-Luciferin
2, Library compounds, 23 nl, 40 uM to 0.24 nM dilution series
3, Controls, 23 nl, Isozyme specific inhibitor
4, Reagent, 2 uL, NADPH regeneration solution
5, Incubation time, 60 min, Isozyme specific temperature
6, Reagent, 4ul, Detection reagent
7, Incubation time, 20 min, Isozyme specific temperature
8, Detection, 1 sec, ViewLux luminescent read
The luciferase-based P450-GloTM Screening Systems were obtained from Promega (Madison, WI) for CYP 1A2 (V9770), CYP 2C9 (V9790), CYP2 C19 (V9880), CYP 2D6 (V9890), and CYP 3A4 Luciferin-PPXE (V9910) and were adapted for 1,536-well microplates and an automated protocol. The control compounds furafylline for 1A2 (F124), sulfaphenazole for CYP 2C9 (S0758), ketoconazole for CYP 2C19 (K1003), quinidine for 2D6 (Q3625), and ketoconazole for 3A4 (K1003) were purchased from Sigma Aldrich (St. Louis, MO). Recombinant P450 enzymes were obtained from baculovirus constructs expressed in insect cells (BD/Gentest).
Medium-binding white solid Kalypsys plates used. Mixtures kept on ice. 1A2: 10 nM 1A2, 100 uM Luc-ME, 100 mM KPO4; 2C9: 10 nM 2C9, 100 uM Luc-H, 25 mM KPO4; 2C19: 5 nM 2C19, 10 uM Luc-H EGE, 50 mM KPO4; 2D6: 5 nM 2D6, 30 uM Luc-ME EGE, 100 mM KPO4; 3A4: 10 nM, 25 uM Luc-PPXE. All amounts are reflected in their final concentration, working concentration is 2x.
NADPH regeneration solution: 1.3 mM NADP+, 3.3 mM glucose-6-phosphate, 3.3 mM MgCl2, 0.4 U/mL glucose-6-phosphate dehydrogenase for all isozymes, 200 mM KPO4 for 3A4. Mixture prepared at RT but kept on ice during automated run.
RT incubation in auxilliary plate hotel for 1A2, 2D6, and 3A4; 37C for 2C9 and 2C19.
Keywords: P450, CYP1A2, CYP2C19, CYP2C9, CYP2D6, CYP3A4, Luciferase, MLSMR, MLSCN, NIH Roadmap, qHTS, NCGC
`COCCNC(=O)CSc1ncnc2sccc12`: the activity, negative = inhibition is 0.766% [at 2.29 µM]. Usually AC50 stands for the concentration at which the activity in the assay is half-maximal. With `COc1ccc(Oc2ncc3nc(-c4ccc(F)cc4)c(=O)n(Cc4cccs4)c3n2)cc1`, the AC50 was 15.8 µM (active).

With `COc1ccccc1-c1nccc(NCc2cccnc2)n1`, the concentration at half-maximal activity (AC50) is 2.51 µM (active).

Regarding `C=C(C)COc1ccc2c(c1)CCC1C2CC[C@]2(C)C(=O)/C(=N/O)CC12` (stereo not given in full), the activity, negative = inhibition is 1.68% [at 11.4 µM].

Turning to `Cc1noc(NS(=O)(=O)c2ccc(N/C=C\C(=O)c3ccc4c(c3)OCO4)cc2)c1C`, the half-maximal activity concentration (AC50) was 14.1 µM (active). As for `N#Cc1cccc(NC(=O)N2CC[C@@]3(CCCN(C(=O)c4cccc(F)c4)C3)C2)c1`, the concentration at half-maximal activity (AC50) is 10 µM (active). On to `CCC(c1nnnn1CC1CCCO1)N(CCN1CCOCC1)Cc1cc2cc(C)ccc2[nH]c1=O` (stereo not given), for which the AC50 was 15.8 µM (active). As to `Cc1[nH]c2ccccc2c1CCNC(=O)c1ccc2c(c1[N+](=O)[O-])C(=O)c1ccccc1C2=O`, the AC50 was 8.91 µM (active).

Take `Cc1ccc(CNC(=O)Cc2csc(Nc3nc(=S)[nH]c4ccccc34)n2)cc1`: the concentration at half-maximal activity (AC50) was 1 µM (active). Consider `c1ccc(CNc2ccnc(-c3cccnc3)n2)cc1`, for which the concentration at half-maximal activity (AC50) was 0.631 µM (active). The same measure, in the same setting: next, `Cc1ccc(N(CCC#N)C(=O)CSc2ccc3c(c2)OCCO3)cc1`: 15.8 µM (active); `CO[C@]1(NC(=O)CSCC#N)C(=O)N2C(C(=O)O)=C(CSc3nnnn3C)CS[C@H]21`: “inactive”; `COC(=O)N1CCC2(CCCN(c3ccccn3)C2)CC1`: “inactive”.

For `CS(=O)(=O)Nc1cccc(-c2ccc3ncnc(NC4CCNCC4)c3c2)c1`, the AC50 result was “inactive”. On to `CCc1cccc(C)c1NC(=O)CSc1nc2ccc(N3C(=O)c4ccccc4C3=O)cc2s1`, for which the AC50 was 4.47 µM (active). On to `COCCn1c(=O)c(-c2ccc(OC)cc2)nc2cnc(OC)nc21`, for which the half-maximal activity concentration (AC50) is 15.8 µM (active).

`COc1cccc(-c2nc(NCc3ccccc3)c3ccccc3n2)c1`: the half-maximal activity concentration (AC50) is 12.6 µM (active). On to `COc1ccc(NS(=O)(=O)c2cc(-c3nnnn3C)ccc2OC)cc1`, for which the activity, negative = inhibition was -15.9% [at 11.4 µM]. Take `C=CCNC(=O)c1ccc2nc(-c3ccccc3)c(-c3ccccc3)nc2c1`: the AC50 was 7.08 µM (active). On to `O=C(O)c1cc(N=Nc2ccc([N+](=O)[O-])cc2)ccc1O`, for which the activity, negative = inhibition is -6.97% [at 11.4 µM]. Same read-out and setting: next, `O=C(O)CNCCc1ccccc1`: -11.1% [at 11.4 µM].

For `Cc1cc(C)nc(NS(=O)(=O)c2ccc(N)cc2)n1`, the AC50 result was “inactive”. On the same count and under the same terms, next, `NC(=O)Nn1c(CCC(=O)O)ccc1-c1ccc(F)cc1`: “inactive”; `CCCN(C(=O)Cc1nc(N)n[nH]1)C1(C(=O)Nc2ccccc2C)CCCCC1`: 1.12 µM (active).

Turning to `COC(=O)[C@@H]1CC[C@H](C)[C@@H](c2ccc(C)cc2)N1C(=O)c1ccc(/C=N\OCC[C@@H]2C=C[C@H](OC(C)=O)[C@H](COC(C)=O)O2)cc1`, the activity, negative = inhibition was -18.2% [at 11.4 µM]. With `CCC1CC2CC(NC(C)=O)C1C2` (stereo not given), the activity, negative = inhibition is 0.468% [at 2.29 µM]. Turning to `CC1(C)S[C@@H]2[C@H](NC(=O)[C@H](C(=O)O)c3ccsc3)C(=O)N2[C@H]1C(=O)O`, the AC50 entry is “inactive”.

Consider `CCOC(=O)N1CCN(c2c(-c3ccccc3)c3cc(Cl)ccc3[nH]c2=O)CC1`, for which the AC50 result was “inactive”.

In the case of `O=C1C2C3C=CC(C3)C2C(=O)N1/N=C/c1cn(Cc2ccc(F)cc2)c2ccccc12` (stereo not given), the AC50 was 2.82 µM (active). Turning to `CCCCOc1ccccc1N`, the AC50 result was “inactive”.

On to `Cn1c(=O)c2c(nc(Cc3ccccc3)n2CC(=O)O)n(C)c1=O`, for which the activity, negative = inhibition was -2.47% [at 11.4 µM]. With `N#C/C(=C/c1ccc(N2CCCC2)c([N+](=O)[O-])c1)c1nc2ccccc2[nH]1`, the AC50 was 2.82 µM (active). Take `Cn1c(C(=O)O)c(CC(=O)NCc2cccnc2)c2ccccc21`: the AC50 result is “inactive”. As for `O=C1CCCN1CC(CN1CCOCC1)Sc1nnnn1-c1ccccc1` (stereo not given), the AC50 was 15.8 µM (active). With `C[Si](C)(c1ccc(C(=O)O)cc1)c1ccc(C(=O)O)cc1`, the activity, negative = inhibition is -6.28% [at 11.4 µM]. Same read-out and setting: next, `O=C(CSCc1ccc(Cl)cc1)Nc1ccc2c(c1)OCCO2`: -20.7% [at 11.4 µM]. `C[N+](C)(C)CCOC(N)=O`: the AC50 entry was “inactive”. Regarding `Cc1ccc2[nH]c3c(N4CCc5ccccc5C4)ncnc3c2c1`, the activity, negative = inhibition was -19.7% [at 2.29 µM]. Turning to `NCCn1c(=O)c(CCc2ccccc2)nc2cncnc21`, the half-maximal activity concentration (AC50) was 15.8 µM (active).

For the compound `CCc1c(O)nc2sc3ccccc3n2c1=O`, the AC50 result was “inactive”. On the same count and under the same terms, for `NS(=O)(=O)c1ccc(NCc2ccccc2OCc2ccccc2F)cc1` the value was 15.8 µM (active); for `COC(=O)c1ccc(NC(=O)c2ccccc2NS(=O)(=O)c2ccccc2)cc1`, 7.94 µM (active). With `O=C(Nc1ccccc1)c1cc(-n2cnnc2)ccc1Cl`, the AC50 entry is “inactive”. On the same count and under the same terms, next, `COc1ccccc1/C=C/C=N/N1CCN(Cc2ccc(Cl)cc2)CC1`: 14.1 µM (active); `O=C(CC1C(=O)N(c2ccc(Cl)cc2)C(=S)N1CCc1ccncc1)Nc1ccc(F)cc1` (stereo not given): 1.26 µM (active). Still for that read-out and setting: next, `Clc1ccc(-c2ccnc(Oc3cc(Cl)ccc3Cl)n2)cc1`: “inactive”. Take `COCC(=O)N1CCC2(CC1)CN(c1ccccn1)C2`: the AC50 entry was “inactive”.

For the compound `COC(=O)c1c(C)oc2ccc(N(C(=O)c3ccncc3)S(=O)(=O)c3ccccc3)cc12`, the half-maximal activity concentration (AC50) is 7.08 µM (active). Still for that read-out and setting: next, `CC(C)CN1CC[C@@]2(CCCN(C(=O)c3cc(C(F)(F)F)cc(C(F)(F)F)c3)C2)C1`: 12.6 µM (active); `Fc1cc2nc(-c3ccncc3)[nH]c2cc1F`: 1.41 µM (active).
